{
  "source": "PubChem BioAssay (NCI)",
  "note": "The panel holds about 83,000 compounds, 20% with a hit somewhere; the sample as a whole holds those more often.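 Results are percent growth after 48 hours of single-concentration exposure. 100 means growth as in untreated cells, lower positive values show inhibition; negative values down to -100 show cell death.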 Activity calls are given as the source filed them. Rule for the calls: active = growth percent below 10; inactive = the rest.",
  "data": [
    {"test_system": "KM12 colon", "test": "NCI-60 one-dose screen, 48 h (100 = growth as untreated, 0 = no growth, -100 = all killed)", "details": "10 µM", "values": [
      {"smiles": "O=C(O)c1ccc(-n2cc(CNc3ccc(Cl)cc3)c(-c3ccccc3)n2)cc1", "growth": "87.8% (inactive)"},
      {"smiles": "Cc1ccc(C(=O)C2C(=O)C3CCC2C3)cc1", "note": "(stereo not given)", "growth": "107% (inactive)"},
      {"smiles": "COc1cc2c(Nc3ccc(S(N)(=O)=O)cc3)ncnc2c(OC)c1OC", "growth": "99.2% (inactive)"},
      {"smiles": "CN1CCN(CC(=O)Nc2cccc(-n3cc(-c4ccncc4)c(-c4ccc(Cl)c(O)c4)n3)c2)CC1", "growth": "26.1% (inactive)"},
      {"smiles": "O=[N+]([O-])c1cccc(/C=N/NC(=S)NC23CC4CC(CC(C4)C2)C3)c1", "growth": "95.2% (inactive)"},
      {"smiles": "CN1CCN(c2cc3c(cc2F)c(=O)c(C(=O)O)cn3-c2ccc(F)cc2)CC1", "growth": "99% (inactive)"},
      {"smiles": "O=C(CN1CCN(C(=O)c2ccccc2)CC1)Nc1ccccc1SCc1ccccc1", "growth": "84.2% (inactive)"},
      {"smiles": "Clc1ccc2c(c1)C(N1CCNCC1)=Nc1ccccc1O2", "growth": "51.9% (inactive)"},
      {"smiles": "CCOC(=O)c1cc(C(=O)c2cc(OC)c(OC)c(OC)c2)n2ncc3ccccc3c12", "growth": "39.6% (inactive)"},
      {"smiles": "CC(=O)C1CCC2C3CC=C4CC(SC(=N)N)CCC4(C)C3CCC12C", "note": "(stereo not given)", "growth": "31.8% (inactive)"},
      {"smiles": "COc1cc2c(Nc3ccc(-c4ccc(N)cc4)cc3)ncnc2c(OC)c1OC", "growth": "3.42% (active)"},
      {"smiles": "C#C[C@]1(O)CCC2C3CCc4cc(OC5CCCC5)ccc4C3CC[C@@]21C", "note": "(stereo not given in full)", "growth": "34.1% (inactive)"},
      {"smiles": "Cc1cc(SC#N)cc(C(C)(C)C)c1O", "growth": "105% (inactive)"},
      {"smiles": "Cc1cc(CCNC=O)c(C)c2c1sc1ccccc12", "growth": "103% (inactive)"},
      {"smiles": "CO[C@H]1CC(O[C@@H]2/C(C)=C/C[C@@H]3C[C@@H](C[C@]4(C=C[C@H](C)[C@@H](C5CCCCC5)O4)O3)OC(=O)[C@@H]3C=C(C)[C@@H](O)[C@H]4OC/C(=C\\C=C\\[C@@H]2C)[C@]43O)O[C@@H](C)C1O[C@H]1C[C@H](OC)[C@@H](O)[C@H](C)O1", "note": "(stereo not given in full)", "growth": "-88.6% (active)"},
      {"smiles": "CCN(CC)c1ccc(/C=C2\\SC(=O)C(Nc3nnc(-c4cccnc4SCc4ccccc4)o3)C2=O)cc1", "note": "(stereo not given)", "growth": "10.3% (inactive)"},
      {"smiles": "O=C(N/N=C/c1ccc([N+](=O)[O-])cc1)c1ccccc1Nc1cccc(C(F)(F)F)c1", "growth": "141% (inactive)"},
      {"smiles": "CC(=O)[C@H]1CC[C@]2(C)[C@@H]1CC[C@@H]1[C@@]3(C)CC(CCC#N)(CCC#N)C(=O)C(C)(C)[C@@H]3CC[C@]12C", "growth": "94.5% (inactive)"},
      {"smiles": "Cc1cc(CSc2ccccc2C(=O)N2CC=C(c3ccccc3)CC2)on1", "growth": "97.2% (inactive)"},
      {"smiles": "N#Cc1ccc(C(=O)CSc2nccc(Nc3ccc(C(=O)O)cc3)n2)cc1", "growth": "105% (inactive)"},
      {"smiles": "COc1ccc2nc3cc(Cl)ccc3c(Nc3cc(CN4CCCC4)c(O)c(CN4CCCC4)c3)c2n1", "growth": "11.8% (inactive)"},
      {"smiles": "O=C(N/N=C/c1ccc(Cl)cc1)c1ccc(Cc2n[nH]c(=O)c3cccnc23)cc1", "growth": "108% (inactive)"},
      {"smiles": "O=S(=O)(Oc1ccc(-c2ccc3sccc3c2)cc1)c1ccc(F)cc1", "growth": "104% (inactive)"},
      {"smiles": "CNC(=O)c1c(I)c(NC(C)=O)c(I)c(C(=O)O)c1I", "growth": "109% (inactive)"},
      {"smiles": "C/C(=N\\O)c1ccc(NC(=O)CSc2nnc(-c3ccccc3)n2-c2ccccc2)cc1", "growth": "73.3% (inactive)"},
      {"smiles": "COc1ccc(/C=C2/SC(=S)NC2=O)c(OC)c1OC", "growth": "93.3% (inactive)"},
      {"smiles": "C[C@]12CC[C@@H]3c4ccc(O)cc4CC[C@H]3[C@@H]1CC[C@@H]2NS(=O)(=O)c1ccc(C(F)(F)F)cc1", "growth": "47.5% (inactive)"},
      {"smiles": "NS(=O)(=O)c1ccc(Br)cc1", "growth": "99.5% (inactive)"},
      {"smiles": "CNS(=O)(=O)Oc1ccc(-c2ccc3occc3c2)cc1", "growth": "99% (inactive)"},
      {"smiles": "COc1cc(-c2nn(-c3cccc(NC(=O)CCN4CCN(c5ccccc5)CC4)c3)cc2-c2ccncc2)ccc1Cl", "growth": "13.3% (inactive)"},
      {"smiles": "CCN(CC)CC(=O)N(CC)c1ccc(C)c(Cl)c1", "growth": "97.9% (inactive)"},
      {"smiles": "Cc1cccc(N=Cc2ccccc2O)c1C", "growth": "114% (inactive)"},
      {"smiles": "CCCCC1(O)CCCCC1", "growth": "96.8% (inactive)"},
      {"smiles": "COc1ccc(/C=C2\\CCCC3=C2N=C2SC(C)=CN2C3c2ccc(OC)cc2)cc1", "note": "(stereo not given)", "growth": "108% (inactive)"},
      {"smiles": "c1ccc(CSc2ncccc2-c2nnc(SCCN3CCOCC3)o2)cc1", "growth": "107% (inactive)"},
      {"smiles": "C/C=C/C1=CN2C(=O)c3cc(OC4OC(C)C(NC)C(C)(O)C4O)c(C)c(O)c3N=C[C@@H]2C1", "note": "(stereo not given in full)", "growth": "-60.7% (active)"},
      {"smiles": "C[C@]12CC[C@@H]3c4ccc(OS(=O)(=O)O)cc4CC[C@H]3[C@@H]1CC[C@@H]2NS(=O)(=O)c1ccc(-c2ccccc2)cc1", "growth": "60.5% (inactive)"},
      {"smiles": "COc1ccc(/C(C#N)=C/c2ccccc2OC)cc1", "growth": "32.2% (inactive)"},
      {"smiles": "COc1ccc(Cc2cnc(N)nc2N)cc1OC", "growth": "110% (inactive)"},
      {"smiles": "Cc1cc(CC(C)CC(C)(C)C)n(O)c(=O)c1", "note": "(stereo not given) (tested in a mixture with another compound)", "growth": "27.4% (inactive)"}
    ]}
  ]
}
